Experimental findings from PubChem BioAssay (Tox21) are described below.

SMILES strings stand for the structures. Where “and” joins values, the source holds several entries; their conditions need not be identical. Identical values can stand only once. Records with an inconclusive call do not appear. Calls of active or inactive are those of the source. Unless noted, calls come from the whole dose curve; as a rule, active = well fitted curve in the direction sought with a large enough effect in the repeat runs; inconclusive = weak or mixed curves; inactive = no such curve, though single readings can be large; an effect the other way counts as inactive or inconclusive.

Test [1] concerns the target Aryl hydrocarbon receptor (Homo sapiens) (UniProt P35869). Put plainly: qHTS assay to identify small molecule that activate the aryl hydrocarbon receptor (AhR) signaling pathway (AID 743085).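 For activation: HG2L7.5c1 human HepG2 liver cells with stably integrated DRE-driven firefly reporter.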 Note: nearly all actives have a fitted effect of over 15% in size. The conditions noted are these: HepG2 AhR-luc (HG2L7.5c1), luciferase, 24 h; series mostly up to 70.3 µM. The gist of the method:
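Cell line HG2L7.5c1 (human hepatoma, 20× DRE-luc). Plated, 5 h 37C, compound/DMSO added, 24 h 37C. CellTiter-Fluor 30 min 37C → fluorescence; then ONE-Glo 30 min RT → luminescence.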

Test [2] can be described thus: qHTS assay to identify small molecule that activate the aryl hydrocarbon receptor (AhR) signaling pathway - cell viability counter screen (AID 743086). Note: nearly all actives have a fitted effect of over 45% in size. The conditions noted are these: HepG2-AhR-luc viability, CellTiter-Fluor, 24 h; series mostly up to 70.3 µM. The method in brief: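 Cytotoxicity counter screen: CellTiter-Fluor signal (30 min, 37 C) in 4000 HepG2 cells/well carrying the DRE-luciferase reporter, following 24 h compound exposure at 37 C.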
In general terms: Quantitative high-throughput screening tests each substance at several concentrations.

Test [3] in a line: qHTS assay to identify small molecule antagonists of the peroxisome proliferator-activated receptor gamma (PPARg) signaling pathway - cell viability counter screen (AID 743194). Note: nearly all actives have a fitted effect of over 55% in size. To be noted: PPARg-bla HEK293H viability, CellTiter-Glo luminescence, 17 h; Potency: co-treated with 50 nM rosiglitazone unless noted; series mostly up to 62.6 µM. The method in brief:
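Viability was measured as CellTiter-Glo luminescence in GeneBLAzer PPARg UAS-bla HEK293H cells. These cells had been exposed 17 h at 37 C to compounds together with rosiglitazone at 50 nM final, with the beta-lactamase readout taken in the same wells.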

The nature of test [4]: qHTS assay for small molecule agonists of the antioxidant response element (ARE) signaling pathway - cell viability counter screen (AID 743203; calls by dose curve; note: nearly all actives have a fitted effect of over 55% in size). The conditions noted are these: ARE-bla HepG2 viability, CellTiter-Glo luminescence, 16 h; series mostly up to 73.3 µM. The gist of the method: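 Parallel cytotoxicity read-out for the ARE-bla screen: HepG2 reporter cells, 16 hrs with compounds, then CellTiter-Glo luminescence.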

Test [5] can be described thus: qHTS assay for small molecule activators of the heat shock response signaling pathway - cell viability counter screen (AID 743209). Note: nearly all actives have a fitted effect of over 50% in size. The conditions noted are these: HSE-bla HeLa viability, CellTiter-Glo luminescence, 5 h; series mostly up to 62.6 µM. The gist of the method: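 To flag cytotoxic compounds, HSE-bla HeLa cells plated at 1500 cells/well were dosed for 5 h at 37 C, followed by the reporter FRET read and then CellTiter-Glo, with luminescence recorded 30 min after reagent addition.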

Test [6] in a line: qHTS assay for small molecule activators of the heat shock response signaling pathway (AID 743210; active = well fitted activation curve with a large enough effect in the signal ratio in the repeat runs, with a control signal flat, not every such curve was filed as active; the % refers to the signal ratio). The conditions noted are these: HeLa HSE-bla reporter, beta-lactamase ratio, 5 h; series mostly up to 62.6 µM. The method in brief: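 Compound exposure lasted 5 h at 37 C in HeLa cells carrying a heat-shock-element-driven beta-lactamase reporter. Read-out: fluorescence intensity after 2.5 h room-temperature loading with LiveBLAzer B/G FRET substrate.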

Test [7] is described as follows: qHTS assay for small molecule agonists of the antioxidant response element (ARE) signaling pathway (AID 743202; active = well fitted activation curve with a large enough effect in the signal ratio in the repeat runs, not every such curve was filed as active; the % refers to the signal ratio). To be noted: HepG2 ARE-bla reporter, beta-lactamase FRET, 16 h; series mostly up to 73.3 µM. The method in brief: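 After 16 hours of compound treatment at 37 C, HepG2 cells with a stably integrated ARE-driven beta-lactamase reporter were loaded 2 hours at room temperature with LiveBLAzer B/G FRET substrate and fluorescence intensity measured.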

The target in test [8] is Peroxisome proliferator-activated receptor gamma (Homo sapiens) (UniProt P37231). Put plainly: qHTS assay to identify small molecule agonists of the peroxisome proliferator-activated receptor gamma (PPARg) signaling pathway (AID 743094; active = well fitted activation curve with a large enough effect in the signal ratio in the repeat runs, not every such curve was filed as active; the % refers to the signal ratio). To be noted: HEK293H PPARg-UAS-bla, beta-lactamase FRET ratio, 17 h; series mostly up to 57 µM. The method in brief: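 Fluorescence-based beta-lactamase readout in HEK293H PPARg UAS-bla cells after 17 h compound exposure (37C) and 1 h B/G FRET substrate incubation at room temperature.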
Chain of Peroxisome proliferator-activated receptor gamma (Homo sapiens) (P37231 whole entry, looked up): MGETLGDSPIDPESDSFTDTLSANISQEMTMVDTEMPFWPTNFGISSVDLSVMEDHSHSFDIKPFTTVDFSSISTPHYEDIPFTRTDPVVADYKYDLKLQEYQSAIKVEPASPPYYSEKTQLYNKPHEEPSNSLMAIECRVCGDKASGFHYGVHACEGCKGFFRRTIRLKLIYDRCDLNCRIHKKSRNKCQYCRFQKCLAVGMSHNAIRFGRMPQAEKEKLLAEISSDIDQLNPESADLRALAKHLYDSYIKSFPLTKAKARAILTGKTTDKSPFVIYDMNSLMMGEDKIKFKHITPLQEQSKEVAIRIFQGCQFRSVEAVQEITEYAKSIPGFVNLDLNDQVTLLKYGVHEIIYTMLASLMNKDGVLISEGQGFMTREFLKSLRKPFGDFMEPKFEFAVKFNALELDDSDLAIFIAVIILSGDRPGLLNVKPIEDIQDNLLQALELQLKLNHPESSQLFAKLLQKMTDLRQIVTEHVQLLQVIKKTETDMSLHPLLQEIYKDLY

Test [9] has the same target. Put plainly: qHTS assay to identify small molecule antagonists of the peroxisome proliferator-activated receptor gamma (PPARg) signaling pathway (AID 743191; calls by dose curve; note: nearly all actives have a fitted effect of over 30% in size). The conditions noted are these: HEK293H PPARg-UAS-bla, beta-lactamase ratio, antagonist, 17 h; series mostly up to 62.6 µM. The method in brief:
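Beta-lactamase reporter under UAS control in HEK293H PPARg-bla cells; compound treatment 17 h at 37C. Read-out: fluorescence intensity after 1 h room-temperature incubation with LiveBLAzer B/G FRET substrate.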
Potency is the fitted concentration of half-maximal effect.

Chain of Aryl hydrocarbon receptor (Homo sapiens) (P35869 whole entry, looked up): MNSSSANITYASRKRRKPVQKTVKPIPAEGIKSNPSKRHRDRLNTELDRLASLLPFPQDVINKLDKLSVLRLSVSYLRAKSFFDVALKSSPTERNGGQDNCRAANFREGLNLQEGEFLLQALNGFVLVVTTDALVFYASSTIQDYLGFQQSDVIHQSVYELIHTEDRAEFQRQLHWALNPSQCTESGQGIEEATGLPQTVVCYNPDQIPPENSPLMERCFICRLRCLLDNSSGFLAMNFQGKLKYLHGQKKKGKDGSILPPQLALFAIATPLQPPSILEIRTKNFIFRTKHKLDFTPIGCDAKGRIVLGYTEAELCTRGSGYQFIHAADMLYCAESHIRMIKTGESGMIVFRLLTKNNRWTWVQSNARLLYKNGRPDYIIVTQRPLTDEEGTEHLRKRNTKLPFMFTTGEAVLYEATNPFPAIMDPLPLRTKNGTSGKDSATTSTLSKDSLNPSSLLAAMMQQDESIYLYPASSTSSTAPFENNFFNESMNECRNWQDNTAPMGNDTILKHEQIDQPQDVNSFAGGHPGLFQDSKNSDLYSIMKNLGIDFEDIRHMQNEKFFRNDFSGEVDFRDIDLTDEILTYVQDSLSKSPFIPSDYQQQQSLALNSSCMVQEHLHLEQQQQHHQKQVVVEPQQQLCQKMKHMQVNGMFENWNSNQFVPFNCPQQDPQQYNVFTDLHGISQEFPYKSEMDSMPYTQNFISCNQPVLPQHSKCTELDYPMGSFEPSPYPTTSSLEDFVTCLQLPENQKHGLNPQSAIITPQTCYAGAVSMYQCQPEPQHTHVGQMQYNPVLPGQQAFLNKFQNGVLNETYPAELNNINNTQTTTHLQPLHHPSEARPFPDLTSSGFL

On to `O=C1c2ccccc2C(=O)C1C(=O)C(c1ccccc1)c1ccc(Cl)cc1` (configuration not stated), for which the Potency entry in [1] and in test [2] was “inactive” throughout. The Potency was 11 µM (active) in test [3] and 30.6 µM (active) in test [4].

Take `O=C(O)COc1nc(Cl)c(Cl)cc1Cl`: the Potency entry in test [1], in test [4], in test [5] and in test [6] was “inactive” each time.

On to `O=C/C(Cl)=C(/Cl)C(=O)O`, for which the Potency entry in [1], in test [2], in test [3] and in test [4] was “inactive” each time. For the same compound, the Potency was 38.5 µM (active) and 27.3 µM (active) in test [7]; 38.9 µM (active) in test [5].

On to `Oc1c(Br)c(Br)c(Br)c(Br)c1Br`, for which the Potency result in test [2] and in test [5] was “inactive” in each case. In addition, the Potency in test [3] was 49.3 µM (active); in [4] it was 24.5 µM (active).

With `Nc1ccc(Cc2ccc(N)c(Cl)c2)cc1Cl`, the Potency result in test [2] and in test [8] was “inactive” throughout.

`CCCSP(=O)(OCC)SCCC`: the Potency result in test [2], in test [5] and in [6] was “inactive” in each case.

In the case of `O=S(=O)(c1ccc(Cl)cc1)c1ccc(Cl)cc1`, the Potency entry in [1], in [2], in [8], in test [4] and in [5] was “inactive” throughout.

Turning to `CC(c1ccc(O)cc1)c1ccc(O)cc1`, the Potency entry in [2], in [8], in [3], in [4], in [5] and in test [6] was “inactive” each time. Moreover, the Potency was 36.5 µM (active) in test [9] and 25.6 µM (active) in [7].

In the case of `CSCCCN=C=S`, the Potency result in test [2] is “inactive”. In test [5], the Potency was 43.6 µM (active).

For the compound `CC1(c2ccc(Oc3ccccc3)cc2)OC(=O)N(Nc2ccccc2)C1=O` (configuration not stated), the Potency entry in test [1] and in test [2] was “inactive” in each case. In addition, the Potency in test [3] is 8.76 µM (active); in [7], 0.615 µM (active); in test [4], 24.5 µM (active); in [5], 34.9 µM (active).

Regarding `COc1cc(C=O)cc2c1[C@H](COC(N)=O)[C@]1(OC(C)=O)ON2C[C@H]2[C@@H]1N2C(C)=O`, the Potency result in test [1], in test [3] and in test [6] was “inactive” in each case. Further, the Potency in test [2] is 0.306 µM (active); in [4] it was 0.154 µM (active); in [5] it was 2.45 µM (active).

As to `CCCCOCN(C(=O)CCl)c1c(CC)cccc1CC`, the Potency result in test [2] and in test [5] was “inactive” each time. For the same compound, the Potency in [4] is 48.6 µM (active).

In the case of `CS(=O)(=O)c1ccc(C(=O)C2C(=O)CCCC2=O)c([N+](=O)[O-])c1`, the Potency result in [1], in [2], in test [5] and in test [6] was “inactive” throughout.

Take `O=c1c(C2CC(c3ccc(-c4ccc(Br)cc4)cc3)Cc3ccccc32)c(O)sc2ccccc12` (configuration not stated): the Potency in test [3] is 13.3 µM (active); in test [4], 33.5 µM (active).

`CC(=O)c1cc(C(C)(C)C)cc2c1CCC2(C)C`: the Potency result in test [1], in test [2], in test [8], in [9] and in test [7] was “inactive” in each case.

With `Nc1ccc(Sc2ccc(N)cc2)cc1`, the Potency in test [1] is 13.7 µM (active). For the same compound, the Potency entry in test [2], in test [3], in [5] and in test [6] was “inactive” in each case.

`CCN(CC)c1c([N+](=O)[O-])cc(C(F)(F)F)c(N)c1[N+](=O)[O-]`: the Potency result in test [2], in test [8], in [9], in test [3], in test [7] and in test [4] was “inactive” throughout. Further, the Potency result in test [5] and in test [6] was “inactive” in each case.

With `COP(=O)(OC)SCn1c(=O)oc2cc(Cl)cnc21`, the Potency entry in [2], in test [8], in test [3] and in test [6] was “inactive” throughout. Further, the Potency in test [4] was 48.6 µM (active).

Turning to `CCOc1cc(C(C)(C)C)ccc1C1COC(c2c(F)cccc2F)=N1` (configuration not stated), the Potency entry in test [2], in test [8] and in [5] was “inactive” each time. For the same compound, the Potency was 11.8 µM (active) in test [3] and 5.88 µM (active) in [7].

As for `Oc1ccc2ccc3cccc4ccc1c2c34`, the Potency result in [2] and in test [5] was “inactive” in each case.

On to `CC(Cc1ccc(C(C)(C)C)cc1)CN1C[C@@H](C)O[C@@H](C)C1` (some centres not stated), for which the Potency entry in [1], in test [2], in test [8], in [5] and in test [6] was “inactive” throughout. Besides, in test [3], the Potency is 49 µM (active).

In the case of `Cc1cc(SCc2sc(-c3ccc(C(F)(F)F)c(F)c3)nc2C)ccc1OCC(=O)O`, the Potency result in test [1] and in test [2] was “inactive” throughout. For the same compound, the Potency was 2.45 µM (active) in [8] and 49 µM (active) in [3].

Turning to `c1ccc2cc3c(cc2c1)-c1cccc2cccc-3c12`, the Potency in [1] is 0.12 µM (active); in test [6], 5.21 µM (active). Further, the Potency result in test [2], in test [3] and in test [5] was “inactive” throughout.

On to `Oc1ccc(C2(c3ccc(O)cc3)c3ccccc3-c3ccccc32)cc1`, for which the Potency entry in test [1] is “inactive”. Further, the Potency in [3] is 17.4 µM (active); in test [4] it was 27.3 µM (active); in test [5], 21.9 µM (active).

Take `O=C(O)C1C2CCC(O2)C1C(=O)O` (configuration not stated): the Potency entry in [2], in test [3], in [4], in test [5] and in test [6] was “inactive” throughout.

On to `O=C(CCCN1CCC2(CC1)C(=O)NCN2c1ccccc1)c1ccc(F)cc1`, for which the Potency entry in test [8], in [5] and in [6] was “inactive” each time. The Potency in test [7] was 2.98 µM (active).

On to `COc1cccc2c1C(=O)c1c(O)c3c(c(O)c1C2=O)C[C@@](O)(C(=O)CO)CC3OC1CC(N2CCOC(OC)C2)C(O)C(C)O1` (some centres not stated), for which the Potency in test [4] is 9.44 µM (active). For the same compound, the Potency result in test [6] was “inactive”.

In the case of `N#CC(Cl)Cl`, the Potency result in test [1], in test [2], in [4] and in test [5] was “inactive” in each case.

Consider `O=C(Nc1ccc2[nH]ccc2c1)c1cc2cc(F)ccc2n1Cc1cccc(F)c1`, for which the Potency result in test [1] is “inactive”. Also, the Potency in test [5] is 49 µM (active).

In the case of `N#C/C=C/C#N`, the Potency result in [2], in [4] and in test [5] was “inactive” each time.

`CC(=O)/C=C/c1ccc2c(c1)OCO2`: the Potency result in test [2], in test [8], in test [3] and in test [4] was “inactive” in each case. In addition, the Potency in [9] is 12.4 µM (active).

For the compound `O=[N+]([O-])O.O=[N+]([O-])O.[Cd]`, the Potency result in [1] and in test [5] was “inactive” in each case. In addition, the Potency in test [2] was 1.93 µM (active); in test [4] it was 0.611 µM (active).
